{"source": "the supplement of paper PMC8728848", "assay_in_all_cases": "glycan array binding signal (z-score within array); higher = stronger binding", "details_in_all_cases": "glycan notation: IUPAC condensed, linker removed", "key": {"[1]": {"target": "GlcNAc(b1-2)[GlcNAc(b1-4)]Man(a1-3)[GlcNAc(b1-4)][GlcNAc(b1-2)Man(a1-6)]Man(b1-4)GlcNAc(b1-4)GlcNAc", "method_in_brief": "(§1)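 Negative Z-scores can be read as non-binding. The Z-score is calculated within each array and then averaged across arrays of one protein sequence at different concentrations or buffers and across linkers. Arrays, 3228 in all, were curated from the Consortium for Functional Glycomics database and kept only where the protein sequence was available.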"}, "[2]": {"target": "GlcNAc(b1-3)Fuc", "method_in_brief": "as §1"}, "[3]": {"target": "GlcNAc(b1-3)Gal(b1-3)GalNAc", "method_in_brief": "as §1"}, "[4]": {"target": "GlcNAc(b1-3)Gal(b1-4)GlcNAc(b1-2)[GlcNAc(b1-3)Gal(b1-4)GlcNAc(b1-6)]Man(a1-6)[GlcNAc(b1-3)Gal(b1-4)GlcNAc(b1-2)Man(a1-3)]Man(b1-4)GlcNAc(b1-4)GlcNAc", "method_in_brief": "as §1"}, "[5]": {"target": "GlcNAc(b1-3)Gal(b1-4)GlcNAc(b1-3)Gal(b1-4)GlcNAc(b1-2)Man(a1-3)[GlcNAc(b1-3)Gal(b1-4)GlcNAc(b1-3)Gal(b1-4)GlcNAc(b1-2)Man(a1-6)]Man(b1-4)GlcNAc(b1-4)GlcNAc", "method_in_brief": "as §1"}, "[6]": {"target": "GlcNAc(b1-3)Gal(b1-4)GlcNAc(b1-3)Gal(b1-4)GlcNAc(b1-3)Gal(b1-4)GlcNAc(b1-2)[GlcNAc(b1-3)Gal(b1-4)GlcNAc(b1-3)Gal(b1-4)GlcNAc(b1-3)Gal(b1-4)GlcNAc(b1-6)]Man(a1-6)[GlcNAc(b1-3)Gal(b1-4)GlcNAc(b1-3)Gal(b1-4)GlcNAc(b1-3)Gal(b1-4)GlcNAc(b1-2)Man(a1-3)]Man(b1-4)GlcNAc(b1-4)[Fuc(a1-6)]GlcNAc", "method_in_brief": "as §1"}, "[7]": {"target": "GlcNAc(b1-3)GalNAc", "method_in_brief": "as §1"}, "[8]": {"target": "GlcNAc(b1-4)GlcNAc(b1-4)GlcNAc", "method_in_brief": "as §1"}, "[9]": {"target": "GlcNAc(b1-6)GalNAc", "method_in_brief": "as §1"}, "[10]": {"target": "Kdn(a2-3)Gal(b1-4)GlcNAc", "method_in_brief": "as §1"}, "[11]": {"target": "Man(a1-2)Man(a1-2)Man(a1-3)Man", "method_in_brief": "as §1"}, "[12]": {"target": "Man(a1-3)[Man(a1-6)]Man", "method_in_brief": "as §1"}, "[13]": {"target": "Man(a1-3)[Man(a1-6)]Man(b1-4)GlcNAc(b1-4)[Fuc(a1-6)]GlcNAc", "method_in_brief": "as §1"}, "[14]": {"target": "Neu5Ac(a2-3)Gal(b1-3)GlcNAc(b1-2)Man(a1-3)[GlcNAc(b1-4)][Neu5Ac(a2-3)Gal(b1-3)GlcNAc(b1-2)Man(a1-6)]Man(b1-4)GlcNAc(b1-4)GlcNAc", "method_in_brief": "as §1"}, "[15]": {"target": "Neu5Ac(a2-3)Gal(b1-4)GlcNAc(b1-3)Gal(b1-4)[Fuc(a1-3)]GlcNAc", "method_in_brief": "as §1"}, "[16]": {"target": "Neu5Ac(a2-3)[Neu5Ac(a2-6)]GalNAc", "method_in_brief": "as §1"}, "[17]": {"target": "Neu5Ac(a2-6)Gal(b1-4)GlcNAc(b1-2)Man(a1-3)[Man(a1-6)]Man(b1-4)GlcNAc(b1-4)GlcNAc", "method_in_brief": "as §1"}, "[18]": {"target": "Neu5Ac(a2-6)Gal(b1-4)GlcNAc(b1-3)Gal(b1-4)GlcNAc", "method_in_brief": "as §1"}, "[19]": {"target": "Neu5Ac(a2-6)Gal(b1-4)GlcNAc(b1-3)Gal(b1-4)GlcNAc(b1-3)Gal(b1-4)GlcNAc(b1-2)Man(a1-3)[Neu5Ac(a2-6)Gal(b1-4)GlcNAc(b1-3)Gal(b1-4)GlcNAc(b1-3)Gal(b1-4)GlcNAc(b1-2)Man(a1-6)]GalNAc", "method_in_brief": "as §1"}, "[20]": {"target": "Neu5Ac(a2-6)Gal(b1-4)GlcNAc(b1-3)[Neu5Ac(a2-6)Gal(b1-4)GlcNAc(b1-6)]GalNAc", "method_in_brief": "as §1"}, "[21]": {"target": "Neu5Ac(a2-6)GlcNAc(b1-4)GlcNAc", "method_in_brief": "as §1"}, "[22]": {"target": "Neu5Ac(a2-8)Neu5Ac(a2-8)Neu5Ac(a2-3)[Gal(b1-3)GalNAc(b1-4)]Gal(b1-4)Glc", "method_in_brief": "as §1"}, "[23]": {"target": "Neu5Ac(a2-8)Neu5Ac(a2-8)Neu5Ac(a2-3)[GalNAc(b1-4)]Gal(b1-4)Glc", "method_in_brief": "as §1"}, "[24]": {"target": "Neu5Gc(a2-3)Gal(b1-4)GlcNAc", "method_in_brief": "as §1"}, "[25]": {"target": "Neu5Gc(b2-6)Gal(b1-4)GlcNAc", "method_in_brief": "as §1"}}, "note": "Many of the other results were omitted from the sample, so the strongest signals are more common in it than they were.", "data": [{"binder": "GS13599A-bth-520-23-520 (Bacteroides thetaiotaomicron) (protein) SEDTMDRINKDHDHTTSVASRFILADVITSTAFSNASGDINTYASSYIEYEVGVDNQLYYAEVRENEPSSSSTFNNSWNGIYSSLKNARIIIDQCGEGGRDHGNDVTRGMAEVMAAYNCALIADFFGDAPCSQAALVDEKGSPVYMTPKMDTQQEIYTQIISYLDDAIANLQKEDLADVTEQDFLYAGDADKWLKFAYGLKARYTMRLINRSSNKSADYEKVLDYVSKSFTSADDQAAFDIYDSNNINPFYGFYNSRAGFGASTSLGTKLLAYNDPRANRAFFTPIVDKKRSQVAANDPSLVPAPNGSPDQSTSKYGISAFVYAKTAPTLLMSYHELMFLKAEALCRLNRDAEDALKEAVVAGLLNAENSISIAIKELGSGLNTNSSEVITETSAGKYFDDVVKAKYAANPLQETMIQKYLAMWGASGEATETYNDFRRMKGLNENFITLTNPNNSSKFPLRYPYGNSDTAANPEVKAAYGNGDYVYSEPVWWAGGSR", "values": [{"measurement": "glycan array binding signal (z-score)", "setting": "[1]", "value": -1.27}, {"measurement": "glycan array binding signal (z-score)", "setting": "[2]", "value": -0.118}, {"measurement": "glycan array binding signal (z-score)", "setting": "[3]", "value": 1.12}, {"measurement": "glycan array binding signal (z-score)", "setting": "[4]", "value": 1.84}, {"measurement": "glycan array binding signal (z-score)", "setting": "[5]", "value": 1.66}, {"measurement": "glycan array binding signal (z-score)", "setting": "[6]", "value": 0.815}, {"measurement": "glycan array binding signal (z-score)", "setting": "[7]", "value": -0.348}, {"measurement": "glycan array binding signal (z-score)", "setting": "[8]", "value": -0.942}, {"measurement": "glycan array binding signal (z-score)", "setting": "[9]", "value": -0.798}, {"measurement": "glycan array binding signal (z-score)", "setting": "[10]", "value": 0.096}, {"measurement": "glycan array binding signal (z-score)", "setting": "[11]", "value": 0.245}, {"measurement": "glycan array binding signal (z-score)", "setting": "[12]", "value": 0.71}, {"measurement": "glycan array binding signal (z-score)", "setting": "[13]", "value": 0.777}, {"measurement": "glycan array binding signal (z-score)", "setting": "[14]", "value": 0.566}, {"measurement": "glycan array binding signal (z-score)", "setting": "[15]", "value": -0.897}, {"measurement": "glycan array binding signal (z-score)", "setting": "[16]", "value": -0.336}, {"measurement": "glycan array binding signal (z-score)", "setting": "[17]", "value": 0.864}, {"measurement": "glycan array binding signal (z-score)", "setting": "[18]", "value": -1.27}, {"measurement": "glycan array binding signal (z-score)", "setting": "[19]", "value": 2.37}, {"measurement": "glycan array binding signal (z-score)", "setting": "[20]", "value": 0.2}, {"measurement": "glycan array binding signal (z-score)", "setting": "[21]", "value": 0.611}, {"measurement": "glycan array binding signal (z-score)", "setting": "[22]", "value": 1.71}, {"measurement": "glycan array binding signal (z-score)", "setting": "[23]", "value": -1.68}, {"measurement": "glycan array binding signal (z-score)", "setting": "[24]", "value": -0.966}, {"measurement": "glycan array binding signal (z-score)", "setting": "[25]", "value": -0.127}]}]}
